JMJD2E inh = inhibitors of human JMJD2E histone demethylase | 1.6% of 230,000 active | Potency, µM (series often up to 57.1 µM), for inactives: at the top dose activity change, negative = inhibition, usual class: inhibitors | JMJD2E catalytic domain, FDH-coupled NADH fluorescence (FDH is formaldehyde dehydrogenase);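 also: potency is read from the fitted curve at half-maximal effect; 0% = wells with enzyme and -100% = buffer wells without enzyme; nearly all actives have a fitted effect of over 50% in size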
HPGD inh = inhibitors of human 15-hydroxyprostaglandin dehydrogenase (HPGD); P15428; purified HPGD, NADH fluorescence kinetic, PGE2 substrate; Potency, µM, for inactives: top-dose activity change, negative = inhibition, most hits filed as inhibitors; 4.3% of 150,000 active; AID 894; also: potency is read from the fitted curve at half-maximal effect; % is scaled to controls: 0 for no effect and ±100 for the full control effect
Target sequence (P15428 whole entry, looked up): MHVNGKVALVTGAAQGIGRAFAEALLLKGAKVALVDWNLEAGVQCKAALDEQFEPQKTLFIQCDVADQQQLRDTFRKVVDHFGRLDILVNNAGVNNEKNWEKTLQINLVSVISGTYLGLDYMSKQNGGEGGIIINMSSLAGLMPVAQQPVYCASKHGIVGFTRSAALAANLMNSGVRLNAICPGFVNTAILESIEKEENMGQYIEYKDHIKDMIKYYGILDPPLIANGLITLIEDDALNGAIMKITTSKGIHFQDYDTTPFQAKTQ
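NADH formation kinetics: reaction with 30 uM PGE2 and 1 mM NAD+ (final), 20 nM enzyme, Tris-HCl pH 8 with Tween 20, after 15 min compound preincubation at room temperature. Fluorescence change, last versus first of five reads.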
HttQ103 aggreg = reduces HttQ103-GFP aggregates in PC12 cells | PC12 HttQ103-GFP aggregates, Acumen cytometry, 40 h | Potency, µM (doses to about 46.1 µM), for inactives: at the top dose activity change, negative = inhibition, most hits filed as inhibitors | 1.1% of 220,000 active; active = well fitted curve in the direction sought with a large enough effect; inconclusive = small, poorly fitted or top-dose-only effect, or another doubt; inactive = no such curve, though single readings can be large; an effect the other way counts as inactive or inconclusive; also: potency is read from the fitted curve at half-maximal effect; % is scaled to controls: 0 for no effect and ±100 for the full control effect; nearly all actives have a fitted effect of over 60% in size
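Quantitative HTS on tebufenozide-induced (100 nM) PC12 cells stably expressing polyQ103 Huntingtin exon 1–GFP. Reduction of bright GFP aggregates, detected by laser scanning cytometry after lysis, identified actives across the titration.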
ALDH1A1 inh = ALDH1A1 (human) enzyme inhibition; Potency, µM (top dose mostly 75.3 µM), without a hit: at the top dose activity, negative = inhibition, hits mostly inhibitors; P00352; AID 1030; 7.3% of 220,000 active; Purified ALDH1A1, NADH fluorescence, propionaldehyde substrate;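 also: potency is read from the fitted curve at half-maximal effect; plate controls were no enzyme wells and a reference inhibitor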
Target sequence (P00352 whole entry, looked up): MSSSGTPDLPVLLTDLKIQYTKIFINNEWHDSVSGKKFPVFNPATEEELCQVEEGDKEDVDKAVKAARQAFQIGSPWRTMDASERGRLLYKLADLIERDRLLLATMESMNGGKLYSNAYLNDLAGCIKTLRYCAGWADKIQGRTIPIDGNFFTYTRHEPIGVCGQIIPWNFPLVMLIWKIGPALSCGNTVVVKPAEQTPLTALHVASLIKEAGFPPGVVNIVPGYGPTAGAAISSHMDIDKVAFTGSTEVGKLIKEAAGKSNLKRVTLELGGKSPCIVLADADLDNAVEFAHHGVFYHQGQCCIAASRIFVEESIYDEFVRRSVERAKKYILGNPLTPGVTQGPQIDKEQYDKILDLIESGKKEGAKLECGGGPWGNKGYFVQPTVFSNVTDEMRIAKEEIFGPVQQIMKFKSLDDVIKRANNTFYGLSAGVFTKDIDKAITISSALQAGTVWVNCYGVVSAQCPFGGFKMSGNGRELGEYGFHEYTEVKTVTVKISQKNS
CBFb RUNX1 block = inhibitors of human CBF-beta and RUNX1 interaction. Q01196+Q13951. AlphaScreen CBFb-His/RUNX1-biotin binding, biochemical. Potency, µM (highest dose often 59.8 µM), for inactives: top-dose activity, negative = inhibition, usual class: inhibitors. 230,000 tested, under 10 active. AID 1477; active = well fitted curve in the direction sought with a large enough effect; inconclusive = small, poorly fitted or top-dose-only effect, or another doubt; inactive = no such curve, though single readings can be large; an effect the other way counts as inactive or inconclusive; also: % of control where 0% means no effect
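Inhibition was taken as any reduction in AlphaScreen signal from the CBF-beta–RUNX1 pair (His and biotin tags, 30 nM each), measured after compound (15 min) and bead (90 min) incubations at room temperature.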
HTT ATP protect = Huntington cell model cytoprotection by ATP luminescence; PC12 HTT-Q103 induced, cytoprotection, ATP luminescence, 40 h; Potency, µM (doses to about 56.4 µM), for inactives: cytoprotection (ATP increase), hits mostly activators; 0.14% of 230,000 active; active = well fitted curve in the direction sought with a large enough effect; inconclusive = small, poorly fitted or top-dose-only effect, or another doubt; inactive = no such curve, though single readings can be large; an effect the other way counts as inactive or inconclusive; also: potency is read from the fitted curve at half-maximal effect; % of control where 0% means no effect; nearly all actives have a fitted effect of over 45% in size
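Rat PC12, Q103 Htt exon1-GFP fusion, ecdysone promoter; tebufenozide inducer 100 nM final; compound titration; qHTS, 1500 cells/well; ATPlite luminescent read.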
* marks the source's active call; other numbers are inactive results; u = inconclusive; x = not tested or not shown; [ ] = dose if it differs, or a comment. Sampled rows, rich in hits. Any-hit rate of the full collection: about 9.8%. Unless noted, calls follow the shape of the dose curve; as a rule, active = well fitted inhibition curve with a large enough effect (not every such curve was filed as active); inconclusive = small, poorly fitted or top-dose-only effect, or another doubt; inactive = no such curve, though single readings can be large or run the other way.

SMILES	JMJD2E inh	HPGD inh	HttQ103 aggreg	ALDH1A1 inh	CBFb RUNX1 block	HTT ATP protect
CCN1C(=O)C(CC(=O)Nc2ccc(OC)cc2)N(CCc2ccccc2)C1=S (stereo not drawn)	0%	x	-22%	2µM*	-3%	-50%
COc1ccc(Cl)cc1NC(=O)CCc1nc(-c2ccccc2F)no1	2%	x	-9%	4%	29%	-27%
O=C(/C=C(\c1ccc(Cl)cc1)n1cncn1)c1ccc(Cl)cc1	-1%	-24%	-4%[9.22 µM]	2.2µM*	2%	20%
C=CCOc1ccc2ccccc2c1/C=N/O	-8%	2.5µM*	19%[9.22 µM]	-2%	-1%	-2%
CCN(CC)c1ccc(/C=N/NS(=O)(=O)c2ccc(C)c([N+](=O)[O-])c2)cc1	-4%	x	16%	20µM*	1%	21%[10 µM]
CC(C)[C@H](NC(=O)c1ccccc1Cl)C(=O)Nc1nc(-c2ccccn2)cs1	u	x	18%	u	u	-44%
Cc1ccccc1-c1coc2cc(O)ccc2c1=O	u	u	-14%	u	-2%	-24%[0.074 µM]
O=C(CSc1nnc2scc(-c3ccccc3)n12)N1CCN(Cc2ccccc2)CC1	4%	-9%	6%	-11%	7%	6%[10 µM]
CCC1C(=O)N=C(SCC(=O)Nc2ccc(C(=O)OC)cc2)NC1=O (stereo not drawn)	6%	14µM*	7%	3%	2%	-6%
O=C(CSCc1cccc(Cl)c1)NCc1ccc2c(c1)OCO2	8%	13µM*	2%	u	-5%	20%
CC1CCN(S(=O)(=O)c2cccc(C(=O)N(Cc3ccccc3)c3ccccn3)c2)CC1	-3%	x	11µM*	-12%	10%	-17%
Cc1nn(-c2ccccc2)c(C)c1C(=O)OCC(=O)c1c(N)n(CC(C)C)c(=O)n(C)c1=O	3%	-12%	5µM*	7%	0%	-15%[10 µM]
O=C(NCc1cccnc1)c1cc(Sc2ccccc2Cl)nc2ccccc12	u	-7%	-19%	7.9µM*	6%	8%[10 µM]
C/C(=N\O)C(=O)C(CN1CCCCC1)CN1CCCCC1	-16%	u	4%	1.6µM*	10%	-9%
O=C(Nc1ccc(Cl)cn1)C1COc2ccccc2O1 (stereo not drawn)	5%	x	-12%[9.22 µM]	22µM*	11%	-3%[10 µM]
CCCCC(=O)Nc1ccc(C(=O)NCCc2ccc(S(N)(=O)=O)cc2)cc1	10%	x	14%	10%	1%	9%
CC(C)C(c1nnnn1C(C)(C)C)N1CCC(Cc2ccccc2)CC1 (stereo not drawn)	-2%	-17%	9%	22µM*	0%	x
O=C(O)c1ccc(COc2c(F)c(F)c(F)c(F)c2F)o1	12%	-15%	5%	8%	-5%	-9%[10 µM]
CCOC(=O)C1=C(C)NC(=O)NC1c1cccs1 (stereo not drawn)	13%	x	4%[9.22 µM]	0%	6%	22%[10 µM]
CC(/C=N/NC(=O)Cc1cccn1C)=C\c1ccco1	u	u	u	14µM*	u	12%[10 µM]
Cc1ccc(S(=O)(=O)N(C)Cc2ccc(C(=O)NN=C(CC(C)C)CC(C)C)cc2)cc1	7%	-13%	-18%	7.1µM*	-7%	18%[10 µM]
O=C(OCc1ccccc1)C1=NNC2C(=O)N(c3ccc(Br)cc3)C(=O)C12 (stereo not drawn)	2%	x	18%[9.22 µM]	x	7%	20%[10 µM]
CN(C)c1cccc(NC2=CC(=[N+]3CCOCC3)CC(C)(C)C2)c1	5%	u	3%	28µM*	1%	3%[10 µM]
COC(=O)c1c(C)n(-c2ccc(OC)cc2)c2ccc(O)cc12	-28%	u	11µM*	-9%	-4%	-15%
COC(=O)c1ccc(NC(=S)Nc2ccccc2)cc1	-1%	-6%	18%	-3%	5%	15%[10 µM]
SMILES	JMJD2E inh	HPGD inh	HttQ103 aggreg	ALDH1A1 inh	CBFb RUNX1 block	HTT ATP protect
Cn1c(=O)c2c(ncn2CCC(=O)N/N=C/c2cccnc2)n(C)c1=O	3%	x	-15%[9.22 µM]	x	-2%	-14%[10 µM]
COc1ccccc1-n1c(C)nc2cc(C(=O)O)ccc21	3%	-23%	-1%	-14%	0%	11%
Cc1cccc(N=Nc2c(C)[nH]n(C(N)=S)c2=O)c1C	2%	x	-8%	18µM*	-15%	-27%
Cc1csc(=NC(=O)c2ccccc2)n1Cc1ccco1	-24%	-16%	12%	3%	-2%	-4%[10 µM]
Cn1cccc1CC(=O)N/N=C/c1ccco1	u	x	-11%[9.22 µM]	x	u	14%[10 µM]
C=CCN1C(=O)C(CC(=O)O)SC1=Nc1ccc(C(=O)O)cc1 (stereo not drawn)	2%	x	-17%	6%	1%	-15%
C/C(=N\O)C1CCCCC1	6%	x	-11%[9.22 µM]	x	4%	4%[10 µM]
CCc1c(C)c2cc(Cl)c(O)c(CN(C)C)c2oc1=O	u	u	3.2µM*	u	5%	-8%[0.074 µM]
Oc1ccccc1C1Nc2cccc3cccc(c23)N1	3%	u	16%	24µM*	-3%	-17%[10 µM]
COc1ccc(C(NC(=O)c2ccccc2F)NC(=O)c2ccccc2F)cc1	0%	-8%	21%	3%	-3%	-10%[1.9 µM]
Cc1ccc(NCc2ccccc2O)c(C)c1	2%	x	-11%	-1%	-10%	-44%
O=C(CSc1n[nH]c(=O)n1-c1cccnc1)N1CCOCC1	0%	x	7%[9.22 µM]	4%	11%	9%[10 µM]
O=C(Nc1ccc(OC(F)(F)C(F)F)c(NC(=O)c2cccc(F)c2)c1)c1cccc(F)c1	-17%	-5%	1%	0%	10%	-7%[10 µM]
O=c1c2c(-c3ccc([N+](=O)[O-])cc3)csc2nc2n1CCCCC2	-7%	x	2%[9.22 µM]	u	4%	-6%[10 µM]
CC(C)COc1ccc(C(=O)N/C(=C/c2cccc([N+](=O)[O-])c2)C(=O)O)cc1	-9%	x	8%[9.22 µM]	x	4%	5%[10 µM]
O=C(N/N=C/c1ccccc1O)C(=O)Nc1ccccn1	15%	x	14%	-2%	-2%	-1%[10 µM]
Cc1ccc(S(=O)(=O)N2CCN(C(=O)C3Cc4ccccc4CN3C(=O)c3ccco3)CC2)cc1 (stereo not drawn)	4%	-10%	-10%	8.9µM*	0%	11%
O=C(CSc1nnnn1-c1cccc2c1CCCC2)N1CCCCC1	5%	u	-21%	32µM*	-5%	34%[10 µM]
CCOc1cc2c3c(c1)C1(OCCO1)C(=O)N3C(C)(C)CC2C (stereo not drawn)	8%	-8%	-19%	u	3%	0%[0.074 µM]
CN(C)S(=O)(=O)c1cc(S(=O)(=O)N(C)C)c(Cl)cc1N	6%	-6%	-6%	13µM*	3%	0%

High-throughput results deposited in PubChem by National Center for Advancing Translational Sciences (NCATS).
